Results filed as inconclusive are left out. Values without a mark were called inactive. Calls of active or inactive are those of the source. Calls come from the whole dose curve; as a rule, active = well fitted curve in the direction sought with a large enough effect; inconclusive = small, poorly fitted or top-dose-only effect, or another doubt; inactive = no such curve, though single readings can be large; an effect the other way counts as inactive or inconclusive.
Potency is the fitted concentration of half-maximal effect.

One assay can be described thus: qHTS of pediatric cancer cell lines to identify multiple opportunities for drug repurposing: Confirmatory screen for DAOY cells (AID 1347114). For activity change, negative = cytotoxic: % is set by controls: 0 for no effect and ±100 for the full control effect. Note: nearly all actives have a fitted effect of over 65% in size. Particulars: DAOY medulloblastoma cells viability, cytotoxicity qHTS; series mostly up to 97.2 µM; activity change, negative = cytotoxic: at the top concentration. An excerpt: (§1) Drug repurposing or repositioning has been offered as a strategy for drug development in oncology programs. This approach has special potential for childhood cancers and other rare or orphan diseases, where the expected return on new drug development has been a disincentive to pharmaceuticals.
(§2) In this project we exploit the poly-pharmacology of drugs to discover new indications via phenotypic screening of a panel of 19 well-characterized cell lines derived from solid tumors seen in children and adolescents. The goal is to identify approved drugs with previously unrecognized anticancer properties that has the potential to reveal new mechanisms and biological processes involved in carcinogenesis or drug resistance. We employed a titration-based paradigm (quantitative high-throughput screening or qHTS), where all compounds were tested at multiple concentrations for their effect on cell viability. Concentration-response curves (CRCs) were derived directly from the primary screen, and both potency and efficacy values were used to identify compounds with robust bioactivity profiles. We screened the NIH Chemical Genomics Center (NCGC) Pharmaceutical Collection (NPC) and Mechanism Interrogation Plate (MIPE) small molecule collections of approved and investigational compounds against these cell lines; and measured metabolically active cells after 48 hours of compound treatment as a proxy for cell viability.
(§3) Assay Submitter: Nathalia J. Martinez, National Center for Advancing Translational Sciences, National Institutes of Health, Rockville, MD, USA; email: natalia.martinez@nih.gov
(§4) [1] Shen, M et al. Quantitative high-throughput phenotypic screening of pediatric cancer cell lines identifies multiple opportunities for drug repurposing. Oncotarget 2017 Dec 19;9(4):4758-4772. PMID 29435139.
(§5) The cells were obtained from University of North Carolina (UNC), Pediatric Preclinical Testing Program (PPT), and Coriell Institute (CI).
(§6) qHTS cell viability assay:
(§7) Cells were assayed in growth media at a density of 500-1,000 cells/well. Five microliters of cells were dispensed into 1,536-well, white, solid-bottom, TC-treated plates (Greiner Bio One) using a multidrop dispenser and incubated at 37 degrees C, 5% CO2, under a humidified atmosphere for 5 hours. Twenty-three nanoliters of compounds and controls (neutral control DMSO or positive control bortezomib at final concentration of 2.3 µM) were subsequently transferred by Kalypsys pintool. For primary screens, the MIPE collection was tested at 11-point dilutions (final concentrations range from 0.78 nM to 46 µM) and the NPC collection at 8-point dilutions (final concentrations range from 0.59 nM to 46 µM). Compounds tested in follow-up screens were assayed at 11-point dilutions. Cells were incubated for 48 hours, followed by addition of 3 uL of CellTiter-Glo (Promega). After a 15 min incubation at room temperature, samples were analyzed for luminescence intensity using a ViewLux High-throughput CCD imager equipped with clear filters.
A general note: qHTS replaces the single test concentration by a dilution series.
As for `CN(C)c1ccc(C(=C2C=CC(=[N+](C)C)C=C2)c2ccccc2)cc1`, the Potency was 0.657 µM (active).
Turning to `COC(=O)c1nc(Cl)c(Cl)nc1N`, the Potency was 1.65 µM (active).
With `CCOC(=O)c1ccccc1O`, the “activity change, negative = cytotoxic” value is -7.45% [at 45.9 µM].
As for `N=C1N=C(N)c2cc3ccccc3cc21`, the Potency is 42.7 µM (active).
`Nc1ccc([N+](=O)[O-])cc1O`: the “activity change, negative = cytotoxic” value was -9.97%.
For the compound `COc1cccc2c1C(=O)c1c(O)c3c(c(O)c1C2=O)C[C@@](O)(C(=O)CO)C[C@@H]3O[C@H]1C[C@H](N)[C@H](O[C@@H]2CCCCO2)[C@H](C)O1`, the Potency is 11.7 µM (active).
Same read-out and setting: under `CCCSc1ccc2nc(NC(=O)OC)[nH]c2c1` stands 1.26 µM (active).

A short description of another assay: qHTS of pediatric cancer cell lines to identify multiple opportunities for drug repurposing: Confirmatory screen for NB-EBc1 cells (AID 1347115). For activity change, negative = cytotoxic: % is set by controls: 0 for no effect and ±100 for the full control effect.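 Note: cells exposed to compound for 48 h before the viability read; nearly all actives have a fitted effect of over 45% in size.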 Particulars: NB-EBc1 neuroblastoma cells, viability (cytotoxicity); series mostly up to 95.5 µM; activity change, negative = cytotoxic: at the top concentration.
Source text: as §1, §2, §3, §4, §5, §6
as §7, with “µL” for “uL”
`Oc1c(Br)cc(Br)c2cccnc12`: the Potency is 26.1 µM (active).
The same measure, in the same setting: under `CN(C)c1ccc(C(=C2C=CC(=[N+](C)C)C=C2)c2ccccc2)cc1` stands 0.827 µM (active).
For the compound `COC(=O)c1nc(Cl)c(Cl)nc1N`, the Potency is 16.5 µM (active).
Take `CCOC(=O)c1ccccc1O`: the “activity change, negative = cytotoxic” value is -7.71% [at 45.9 µM].
In the case of `Nc1ccc([N+](=O)[O-])cc1O`, the “activity change, negative = cytotoxic” value is -6.18%.
As for `COc1cccc2c1C(=O)c1c(O)c3c(c(O)c1C2=O)C[C@@](O)(C(=O)CO)C[C@@H]3O[C@H]1C[C@H](N)[C@H](O[C@@H]2CCCCO2)[C@H](C)O1`, the Potency is 3.29 µM (active).
Consider `[O-][n+]1ccccc1SSc1cccc[n+]1[O-]`, for which the Potency was 2.57 µM (active).

A further assay can be described thus: qHTS of pediatric cancer cell lines to identify multiple opportunities for drug repurposing: Confirmatory screen for SJ-GBM2 cells (AID 1347116).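 For activity change, negative = cytotoxic: plate controls were DMSO for no effect and bortezomib for full effect.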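 Note: 48 hour compound exposure; nearly all actives have a fitted effect of over 60% in size.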 Particulars: SJ-GBM2 glioblastoma cells, viability; series mostly up to 97.2 µM; activity change, negative = cytotoxic: at the top concentration.
Source text: as §1, §2, §3, §4, §5, §6, §7
For `Oc1c(Br)cc(Br)c2cccnc12`, the “activity change, negative = cytotoxic” value is -18.9% [at 45.9 µM].
With `CN(C)c1ccc(C(=C2C=CC(=[N+](C)C)C=C2)c2ccccc2)cc1`, the Potency is 1.31 µM (active).
For the compound `COC(=O)c1nc(Cl)c(Cl)nc1N`, the Potency is 2.08 µM (active).
With `Nc1ccc([N+](=O)[O-])cc1O`, the “activity change, negative = cytotoxic” value is -18.9%.
Turning to `COc1cccc2c1C(=O)c1c(O)c3c(c(O)c1C2=O)C[C@@](O)(C(=O)CO)C[C@@H]3O[C@H]1C[C@H](N)[C@H](O[C@@H]2CCCCO2)[C@H](C)O1`, the Potency is 14.7 µM (active).

A short description of a further assay: qHTS of pediatric cancer cell lines to identify multiple opportunities for drug repurposing: Confirmatory screen for BT-37 cells (AID 1347117).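 Note: viability measured after 48 h of compound exposure; nearly all actives have a fitted effect of over 55% in size.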 To be noted: BT-37 pediatric cancer cells, viability. The method in brief: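 Cells (500-1,000/well) in growth media were settled 5 h at 37 degrees C, then given compounds for 48 h. Viability was read as CellTiter-Glo luminescence. Primary runs used MIPE at 11 points (0.78 nM-46 µM) and NPC at 8 points (0.59 nM-46 µM); follow-ups used 11 points.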
In the case of `COC(=O)Nc1nc2ccc(C(=O)C3CC3)cc2[nH]1`, the Potency is 2.33 µM (active).
`Oc1c(Br)cc(Br)c2cccnc12`: the Potency is 18.5 µM (active).
Take `CN(C)c1ccc(C(=C2C=CC(=[N+](C)C)C=C2)c2ccccc2)cc1`: the Potency was 0.657 µM (active).
As for `COC(=O)c1nc(Cl)c(Cl)nc1N`, the Potency was 1.47 µM (active).
Consider `N=C1N=C(N)c2cc3ccccc3cc21`, for which the Potency is 38 µM (active).
In the case of `COc1cccc2c1C(=O)c1c(O)c3c(c(O)c1C2=O)C[C@@](O)(C(=O)CO)C[C@@H]3O[C@H]1C[C@H](N)[C@H](O[C@@H]2CCCCO2)[C@H](C)O1`, the Potency was 1.17 µM (active).
As to `[O-][n+]1ccccc1SSc1cccc[n+]1[O-]`, the Potency is 0.811 µM (active).
In the case of `CCCSc1ccc2nc(NC(=O)OC)[nH]c2c1`, the Potency is 3.98 µM (active).
